# The list is not random: actives were taken first. Their share in the collection is about 0.54%.
# TRPML1 blocker – inhibitors of human TRPML1 channel | Q9GZU1 | TRPML1-inducible cells, Ca2+ dye fluorescence, FDSS; active compounds read low; inhibition of EC80 agonist-evoked calcium signal | activity change, negative = inhibition, % (no concentration beside the values) | actives 0.02% (n = 390,000) | AID 624415; in the data active = activity change below about -50%; inconclusive = between about -30% and that limit;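 also: stimulus is agonist 54-4 at its EC80 concentration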
# Target sequence (Q9GZU1 whole entry, looked up): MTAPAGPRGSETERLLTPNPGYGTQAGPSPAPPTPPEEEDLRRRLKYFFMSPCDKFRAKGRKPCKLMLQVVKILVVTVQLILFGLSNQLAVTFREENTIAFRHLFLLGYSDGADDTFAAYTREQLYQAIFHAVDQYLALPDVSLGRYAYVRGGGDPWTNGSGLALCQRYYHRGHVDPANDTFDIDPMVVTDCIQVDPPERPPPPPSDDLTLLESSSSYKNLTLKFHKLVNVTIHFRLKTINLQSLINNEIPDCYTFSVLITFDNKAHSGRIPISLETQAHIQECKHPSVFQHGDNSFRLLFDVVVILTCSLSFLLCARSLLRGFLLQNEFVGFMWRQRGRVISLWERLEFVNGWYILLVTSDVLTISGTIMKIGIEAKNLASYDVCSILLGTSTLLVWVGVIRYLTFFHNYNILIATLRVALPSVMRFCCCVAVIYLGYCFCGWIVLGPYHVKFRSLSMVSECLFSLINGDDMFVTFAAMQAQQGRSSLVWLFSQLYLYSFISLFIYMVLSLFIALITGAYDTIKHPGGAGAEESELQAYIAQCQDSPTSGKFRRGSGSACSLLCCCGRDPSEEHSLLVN
#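 Tet-induced TRPML1-DL cells loaded with Ca8 no-wash calcium dye were read kinetically on FDSS. Compound addition was followed by EC80 agonist 54-4 (4 uM final); inhibition was read over 110 s.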
# Vif-A3G inh – blocks the Vif interaction with human APOBEC3G; Q9HC16; HeLa A3G-eYFP + Vif (tagged APOBEC3G with the HIV-1 protein that degrades it), YFP fluorescence, overnight; Potency, µM (titrated, usually from 46.1 µM), hits mostly inhibitors; actives 0.076% (n = 410,000); AID 602310; also: nearly all actives have a fitted effect of over 60% in size
#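 Read-out is eYFP fluorescence (Ex 488/Em 500-530) from Vif-expressing HeLa A3G-eYFP cells; more signal means A3G escaped Vif-mediated degradation. Cells plated overnight, compound pinned in, incubated overnight at 37 deg C.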
# Vif-A3F inh – inhibitors of Vif-A3F interaction. Potency, µM (series often up to 46.1 µM). actives 0.2% (n = 390,000). HeLa A3F-eYFP + Vif (tagged APOBEC3F with the HIV-1 protein that degrades it), YFP fluorescence increase; also: nearly all actives have a fitted effect of over 65% in size
#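 HeLa cells stably expressing Vif plus C-terminally eYFP-tagged A3F were seeded, incubated overnight at 37 deg C, dosed with compound, incubated overnight again at 37 deg C. Yellow fluorescence (Ex 488/Em 500-530) reported blocked Vif-mediated A3F-eYFP degradation.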
# TRPML1 agonist – agonists of human TRPML1 channel; TRPML1-expressing cells, Ca2+ dye fluorescence, FDSS; actives 0.12% (n = 410,000); Q9GZU1; activation, % (no concentration beside the values); in the data active = activation above about 50%; inconclusive = mostly about 30% to 49%
#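 Tetracycline-induced TRPML1-DL cells are seeded and incubated overnight before loading with a no-wash Ca2+ dye and quencher. Agonist activity is taken from the 110 s fluorescence read following compound pin-transfer on an FDSS, before EC80 54-4 challenge.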
# AT treatment – candidate therapy for ataxia-telangiectasia. F2112 A-T fibroblasts, KAP-1 phosphorylation AlphaLISA; neocarzinostatin DNA damage 30 min before lysis. Potency, µM (highest dose often 57.5 µM), actives largely listed as activators. actives 0.19% (n = 320,000). AID 485349; also: nearly all actives have a fitted effect of over 45% in size
#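 ATM-like activity read as KAP-1 phosphorylation via AlphaLISA donor/acceptor antibody pairs after lysis and 6 hr at 25C. Cells were ATM-null patient fibroblasts (F2112, hTERT), dosed 60 min, then exposed to the DSB inducer NCS for 30 min.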
# A number is an active result; 0 = inactive; ? = inconclusive; - = no result shown. Unless noted, calls follow the shape of the dose curve; as a rule, active = well fitted curve in the direction sought with a large enough effect; inconclusive = small, poorly fitted or top-dose-only effect, or another doubt; inactive = no such curve, though single readings can be large; an effect the other way counts as inactive or inconclusive.
SMILES,TRPML1 blocker,Vif-A3G inh,Vif-A3F inh,TRPML1 agonist,AT treatment
CN(C)CCCN1C(=O)c2cccc3cccc(c23)C1=O,0,0,0,0,0
COc1cc(Cl)c(C)cc1NC(=O)c1cnc(N2CCCCC2)c2ccccc12,0,0,0,69,-
O=C(Nc1ccc(S(=O)(=O)Nc2ncccn2)cc1)c1ccc(F)c(S(=O)(=O)N2CCOCC2)c1,0,0,0,0,28µM
Cc1cccc(-n2ncc(C(=O)N3CCN(Cc4ccccc4)CC3)c2C2CCN(C(=O)OC(C)(C)C)CC2)c1,0,0,0,51,-
O=C(Nc1c(-c2ccccc2)nc2ccccn12)c1ccc(Br)cc1,0,0,0,0,-
Cc1cc(=O)n(-c2ccc(Cl)cc2)c(=O)[nH]1,0,0,0,0,0
COc1ccc(-c2nc3c(=O)n(C)c(=O)nc-3n(C)n2)cc1,-,0,-,0,-
Cc1ccc(C2C(C#N)=C(N)SC(N)=C2C#N)c(C)c1,0,?,-,64,0
CC(C)(C)c1ccc(OCc2nnc(-c3ccccc3)o2)cc1,0,0,0,0,-
S=C1NC[C@H](c2ccccc2)N1CCCCC1CCCCC1,0,0,0,0,35µM
CCOC(=O)N1CCN(C(=O)c2c(C)nn(-c3cccc(C)c3)c2-n2cccc2)CC1,0,0,0,0,-
CN(C/C=C/c1ccccc1)Cc1cccc2ccccc12,0,0,0,0,40µM
C=C(C)C(=O)Oc1ccc(N=Nc2ccc(C)cc2)ccc1=O,0,?,0,0,-
Cc1cccc(N2CCN(C(=O)c3cnn(-c4ccc(F)cc4F)c3C3CCN(C(=O)OC(C)(C)C)CC3)CC2)c1C,-63,0,0,93,-
O=C(NCC1(c2ccccc2)CCCC1)c1ccc(Br)cc1,0,0,0,0,0
CCN(CC)CCNc1nc(-n2nc(C)cc2C)nc2sc3c(c12)CC(C)(C)OC3,0,0,0,0,35µM
C=CCN1CC[C@@H](O)C(=C)S1(=O)=O,-,0,-,0,-
CCOC(=O)c1c(-c2ccc(C)cc2)cn2ccccc12,0,0,0,0,32µM
CSC1=NSC2=NC(=O)/C(=C/c3coc4ccc(O)cc4c3=O)C(=N)N12,0,?,?,67,0
O=S(=O)(c1ccc(S(=O)(=O)N(Cc2ccco2)Cc2ccccc2Cl)cc1)N1CCCC1,0,0,0,0,0
CC1=CC2=NC(=O)/C(=C/c3coc4ccc(Cl)cc4c3=O)C(=N)N2O1,0,?,?,?,0
COc1ccc(N2CCN(C(=O)c3cnn(-c4ccc(F)cc4)c3-n3cccc3)CC2)cc1,0,0,0,0,-
COCc1ccc(O)c2ncccc12,0,10µM,0,0,-
Cc1ccc(CNC(=O)c2cnn(-c3cccc(C)c3)c2C2CCN(C(=O)OC(C)(C)C)CC2)cc1,0,0,0,0,-
Cc1ccc(NC(=O)/C=C/c2ccc([N+](=O)[O-])s2)cc1,0,3.2µM,7.9µM,0,0
SMILES,TRPML1 blocker,Vif-A3G inh,Vif-A3F inh,TRPML1 agonist,AT treatment
CCN(CC)C(=O)c1ccc(/C=C/c2c[nH]c3ccccc23)[n+](C)c1,0,?,13µM,0,0
CCOC(=O)Nc1cc2c(c(N)n1)N=C(c1ccccc1)CN2,0,?,22µM,0,-
O=C(Nc1ccc(S(=O)(=O)Nc2nccs2)cc1)c1ccc(F)c(S(=O)(=O)N2CCOCC2)c1,0,0,0,0,0
O=S1(=O)C[C@H](N2CCN(CCO)CC2)[C@@H](COCc2ccccc2)N1,-,0,-,0,-
CC(Oc1ccc(Cl)cc1)C(=O)Nc1ccccc1N1CCOCC1 (configuration not stated),0,0,0,74,0
COc1ccc(C2CC(c3ccncc3)=NN2c2ccc(S(N)(=O)=O)cc2)cc1 (configuration not stated),0,?,11µM,0,0
CN1C(=O)c2cccc(NCCCN3C(=O)c4ccccc4C3=O)c2C1=O,0,0,25µM,0,0
CSCCC(c1nnnn1-c1c(C)cccc1C)N1CCN(C/C=C/c2ccccc2)CC1 (configuration not stated),-,0,-,69,-
Cc1ccc(Cn2c(C)c3cnn(CC(=O)N4CCN(c5cc(C)ccc5C)CC4)c(=O)c3c2C)cc1,0,0,0,0,-
COc1ccc(N(Cc2cccs2)C(=O)COc2cccc(Cl)c2)cc1,0,0,0,0,-
O=C(NCCc1nc2ccccc2n1CCCOc1ccc2ccccc2c1)C1CCCCC1,-,0,-,0,-
C/C(=N\Nc1nc(C)cc(-c2ccccc2)n1)c1ccc(F)cc1,0,0,20µM,0,0
Cc1ccc(-n2ncc(C(=O)N3CCN(c4cccc(C)c4)C(C)C3)c2C2CCN(C(=O)OC(C)(C)C)CC2)cc1 (configuration not stated),0,0,0,73,-
CCOc1nc(C#N)nc(N(c2ccccc2)c2ccccc2)n1,-,0,-,0,-
O=C(Nc1cccc(Cl)c1)c1ccc2nc(Cc3ccccc3)oc2c1,0,0,0,0,-
CCCC(c1nnnn1Cc1cccs1)N1CCN(c2nc3ccccc3s2)CC1 (configuration not stated),0,0,-,61,0
Cc1cccc(-n2nc(C)c(C(=O)N3CCN(c4ccccc4)CC3)c2-n2cccc2)c1,0,0,0,71,-
NS(=O)(=O)c1ccc(N2N=C(c3ccccc3)CC2c2cccc(Br)c2)cc1 (configuration not stated),0,0,0,0,0
COc1ccc(C2CC(c3ccccc3)=NN2c2ccc(S(N)(=O)=O)cc2)cc1OC (configuration not stated),0,0,0,0,0
COc1cc(/C=C2/C(=N)N3C(SC)=NSC3=NC2=O)ccc1OC(=O)c1ccco1,0,0,?,0,0
CC(=O)Nc1cc(-c2cccnc2)cn2c(-c3cccc(C(F)(F)F)c3)cnc12,-,0,-,0,-
CCOC(=O)C1CCN(C(=O)c2cc3ccc(OC)cc3[nH]2)CC1,0,0,0,0,0
N=C1/C(=C\c2coc3ccccc3c2=O)C(=O)N=C2SC=CN12,0,?,?,72,0
CC(=O)c1cccc(S(=O)(=O)N2CCN(c3nc(-c4cccs4)nc4ccccc34)CC2)c1,-,0,-,0,-
S=c1[nH]nc(-c2ccccn2)n1/N=C/c1ccc(Br)s1,0,0,0,78,0
CCN1/C(=C/C=C/c2oc3ccc4ccccc4c3[n+]2CC)Oc2ccc3ccccc3c21,0,0,0,63,0
CC1Sc2ccc(C(=O)NCc3ccccn3)cc2NC1=O (configuration not stated),0,0,13µM,0,0
Cc1ccc(C(=O)N/N=C/c2ccc([N+](=O)[O-])s2)cc1,0,?,0,0,0
